Among the data in PubChem BioAssay (EPA / NIEHS) are AC50 and outcome values, retold here.

Conditions in all cases: mRNA level, 48 h; actives raise or lower the signal
Read-out in assay [1]: Cytochrome P450 (CYP2B6), CYP2B6 (gene 1555)
Put plainly: LTEA_HepaRG_CYP2B6: Life Technologies and Expression Analysis (LTEA) Assay for Cytochrome P450 (CYP2B6) using HepaRG (AID 2283481). In outline: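 Human HepaRG, 48 h dosing, 0.5% DMSO vehicle, top dose 100 uM. CYP2B6 transcript by qRT-PCR, housekeeping-normalized, bidirectional curve fit.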

Read-out in the next assay: CYP2C8 (gene 1558)
Put plainly: LTEA_HepaRG_CYP2C8: Life Technologies and Expression Analysis (LTEA) Assay for CYP2C8 using HepaRG (AID 2283483). The essentials: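 HepaRG (human liver line), 48 h chemical exposure, 8-pt half-log series from 100 uM, 0.5% DMSO vehicle. Readout: CYP2C8 transcript by qRT-PCR, housekeeping-normalized. Bidirectional fit vs DMSO baseline.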

Read-out in a further assay: CYP2C9 (gene 1559)
Put plainly: LTEA_HepaRG_CYP2C9: Life Technologies and Expression Analysis (LTEA) Assay for CYP2C9 using HepaRG (AID 2283484). The essentials:
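HepaRG, 48 h dosing, 8-pt half-log series, top 100 uM, 0.5% DMSO vehicle. Read-out: CYP2C9 transcript by TaqMan qRT-PCR, housekeeping-normalized (ACTB/GAPDH/POLR2A). Gain or loss fitted vs DMSO baseline.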

Read-out in the next assay: CYP2E1 (gene 1571)
Put plainly: LTEA_HepaRG_CYP2E1: Life Technologies and Expression Analysis (LTEA) Assay for CYP2E1 using HepaRG (AID 2283485). The essentials:
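Readout is qRT-PCR of CYP2E1 mRNA, normalized to three housekeeping genes and fitted bidirectionally against 0.5% DMSO. HepaRG cells were dosed 48 h at eight concentrations, highest 100 uM with half-log dilutions.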

Read-out in the next assay: CYP4A11 (gene 1579)
Put plainly: LTEA_HepaRG_CYP4A11: Life Technologies and Expression Analysis (LTEA) Assay for CYP4A11 using HepaRG (AID 2283486). The essentials:
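Human hepatic HepaRG cultures receive duplicate 48 h exposures across a concentration-response series topping at 100 uM. Expression changes in CYP4A11 are measured by qRT-PCR relative to DMSO controls.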

Read-out in assay [2]: Cytochrome P450 3A4 (Homo sapiens) (UniProt P08684)
Put plainly: LTEA_HepaRG_CYP3A4: Life Technologies and Expression Analysis (LTEA) Assay for CYP3A4 using HepaRG (AID 2283487). The essentials:
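HepaRG, 48 h exposure, 8-pt CRC from 100 uM (half-log), 0.5% DMSO, duplicates; serum-free induction medium. Readout: CYP3A4 mRNA, qRT-PCR, ACTB/GAPDH/POLR2A normalization. Bidirectional fit vs DMSO.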

Read-out in assay [3]: DNA damage-inducible transcript 3 (DDIT3), DDIT3 (gene 1649)
Put plainly: LTEA_HepaRG_DDIT3: Life Technologies and Expression Analysis (LTEA) Assay for DNA damage-inducible transcript 3 (DDIT3) using HepaRG (AID 2283488). The essentials: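 Cells are human HepaRG liver cells treated for 48 h with eight half-log concentrations up to 100 uM in 0.5% DMSO. Transcript levels come from qRT-PCR normalized to three housekeeping genes, with activity fitted in both directions relative to vehicle.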

Read-out in assay [4]: Pro-epidermal growth factor (Homo sapiens) (UniProt P01133)
Put plainly: LTEA_HepaRG_EGF: Life Technologies and Expression Analysis (LTEA) Assay for Epidermal growth factor (EGF) using HepaRG (AID 2283489). In outline:
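Concentration-response mRNA assay: HepaRG cells dosed 48 h (max 100 uM, 0.5% DMSO), EGF measured by qRT-PCR and normalized to ACTB/GAPDH/POLR2A.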

Read-out in assay [5]: Early growth response protein 1 (EGR1) transcription factor, EGR1 (gene 1958)
Put plainly: LTEA_HepaRG_EGR1: Life Technologies and Expression Analysis (LTEA) Assay for Early growth response protein 1 (EGR1) transcription factor using HepaRG (AID 2283490). The essentials: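 HepaRG, 48 h exposure, 8-pt half-log series from 100 uM, 0.5% DMSO vehicle; EGR1 transcript by TaqMan qRT-PCR (Fluidigm array), housekeeping-normalized; bidirectional fit relative to DMSO baseline.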

Read-out in assay [6]: Cytochrome P450 3A7 (Homo sapiens) (UniProt P24462)
Put plainly: LTEA_HepaRG_CYP3A7: Life Technologies and Expression Analysis (LTEA) Assay for CYP3A7 using HepaRG (AID 2283492). The essentials: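 qRT-PCR of CYP3A7 in HepaRG lysates after 48 h treatment; concentration-response (8 points, max 100 uM) analysed bidirectionally relative to 0.5% DMSO controls.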

Read-out in another assay: CYP3A5 (gene 1577)
Put plainly: LTEA_HepaRG_CYP3A5: Life Technologies and Expression Analysis (LTEA) Assay for CYP3A5 using HepaRG (AID 2283493). In outline:
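Human HepaRG hepatic cells receive 48 h chemical treatment at eight concentrations (half-log steps from 100 uM) in 0.5% DMSO. Expression of CYP3A5 is quantified by Fluidigm qRT-PCR and normalized to three reference genes.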

Read-out in assay [7]: Fatty Acid-Binding Protein 1 (FABP1), FABP1 (gene 2168)
Put plainly: LTEA_HepaRG_FABP1: Life Technologies and Expression Analysis (LTEA) Assay for Fatty Acid-Binding Protein 1 (FABP1) using HepaRG (AID 2283494). The essentials:
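qRT-PCR readout of FABP1 transcript (normalized to three housekeeping genes) after 48 h chemical exposure of HepaRG cells; eight concentrations, half-log steps, max 100 uM, 0.5% DMSO vehicle; gain or loss fitted relative to DMSO baseline.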

Read-out in assay [8]: Cytochrome P450 4A22 (Homo sapiens) (UniProt Q5TCH4)
Put plainly: LTEA_HepaRG_CYP4A22: Life Technologies and Expression Analysis (LTEA) Assay for Cytochrome P450 4A22 (CYP4A22) using HepaRG (AID 2283495). The essentials:
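Concentration-response (8 points, max 100 uM, 0.5% DMSO) in human HepaRG liver cells after 48 h exposure. CYP4A22 mRNA by TaqMan qRT-PCR with housekeeping-gene normalization.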

Read-out in assay [9]: Cytochrome P450 7A1 (Homo sapiens) (UniProt P22680)
Put plainly: LTEA_HepaRG_CYP7A1: Life Technologies and Expression Analysis (LTEA) Assay for Cytochrome P450 7A1 (CYP7A1) using HepaRG (AID 2283496). In outline:
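HepaRG, 48 h exposure, 8-pt half-log series from 100 uM, 0.5% DMSO vehicle, duplicates. Readout: TaqMan qRT-PCR mRNA vs three housekeeping genes; bidirectional curve fit against DMSO baseline.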

Read-out in assay [10]: Glutathione S-Transferase (GSTA2), GSTA2 (gene 2939)
Put plainly: LTEA_HepaRG_GSTA2: Life Technologies and Expression Analysis (LTEA) Assay for Glutathione S-Transferase (GSTA2) using HepaRG (AID 2283497). In outline: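 qRT-PCR readout of GSTA2 transcript, normalized to three housekeeping genes, fitted bidirectionally against 0.5% DMSO baseline. Differentiated HepaRG cells received compound for 48 h at 8 concentrations (top 100 uM, half-log steps).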

Read-out in assay [11]: Glutamate-cysteine ligase catalytic (GCLC), GCLC (gene 2729)
Put plainly: LTEA_HepaRG_GCLC: Life Technologies and Expression Analysis (LTEA) Assay for Glutamate-cysteine ligase catalytic (GCLC) using HepaRG (AID 2283498). In outline: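 HepaRG, 48 h exposure, 8-pt half-log series from 100 uM, 0.5% DMSO vehicle; TaqMan qRT-PCR for GCLC mRNA, housekeeping-normalized; bidirectional curve fit vs DMSO baseline.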

Read-out in assay [12]: growth arrest and DNA damage 45 (GADD45G), GADD45G (gene 10912)
Put plainly: LTEA_HepaRG_GADD45G: Life Technologies and Expression Analysis (LTEA) Assay for growth arrest and DNA damage 45 (GADD45G) using HepaRG (AID 2283499). The essentials: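 Concentration-response in HepaRG: 48 h dosing, 0.5% DMSO, highest level 100 uM. GADD45G expression by qRT-PCR, normalised to endogenous controls; bidirectional fit to DMSO.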

Read-out in assay [13]: Glutamate-cysteine ligase regulatory (GCLM), GCLM (gene 2730)
Put plainly: LTEA_HepaRG_GCLM: Life Technologies and Expression Analysis (LTEA) Assay for Glutamate-cysteine ligase regulatory (GCLM) using HepaRG (AID 2283500). In outline: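 Endpoint is GCLM transcript level by qRT-PCR, normalized to three housekeeping genes, after 48 h chemical exposure of human HepaRG cells (0.5% DMSO vehicle, top 100 uM, half-log dilutions). Fitting was bidirectional relative to DMSO.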

Read-out in assay [14]: Cytochrome P450 2C19 (Homo sapiens) (UniProt P33261)
Put plainly: LTEA_HepaRG_CYP2C19: Life Technologies and Expression Analysis (LTEA) Assay for CYP2C19 using HepaRG (AID 2283482). In outline:
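Endpoint: CYP2C19 mRNA change, bidirectional fit vs 0.5% DMSO. Cells: HepaRG, 48 h exposure, eight-point series topping at 100 uM. Quantitation: qRT-PCR normalized to ACTB, GAPDH, POLR2A.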

SMILES strings stand for the structures. Active and inactive are the calls of the source. The calls were made as follows: active = hit-call score of the fitted dose curve at least 0.9, where 1 is the maximum; inactive = score below 0.9.

Usually AC50 stands for the concentration at which the activity in the assay is half-maximal.

Cytochrome P450 3A7 (Homo sapiens), sequence (P24462 whole entry, looked up): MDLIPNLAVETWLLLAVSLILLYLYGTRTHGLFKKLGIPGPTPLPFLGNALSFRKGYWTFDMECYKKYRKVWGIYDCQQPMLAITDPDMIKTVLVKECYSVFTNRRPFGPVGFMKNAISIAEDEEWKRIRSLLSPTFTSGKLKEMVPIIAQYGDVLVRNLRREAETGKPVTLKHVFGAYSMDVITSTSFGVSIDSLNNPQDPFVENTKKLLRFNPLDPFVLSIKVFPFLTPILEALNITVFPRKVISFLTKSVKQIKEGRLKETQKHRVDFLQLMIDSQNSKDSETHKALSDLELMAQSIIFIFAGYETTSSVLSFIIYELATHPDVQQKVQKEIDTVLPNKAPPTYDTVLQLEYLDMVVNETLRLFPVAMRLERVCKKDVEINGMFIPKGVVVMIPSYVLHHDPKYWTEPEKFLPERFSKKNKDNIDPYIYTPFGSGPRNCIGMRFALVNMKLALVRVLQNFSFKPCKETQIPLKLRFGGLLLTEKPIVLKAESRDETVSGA
Cytochrome P450 3A4 (Homo sapiens), sequence (P08684 whole entry, looked up): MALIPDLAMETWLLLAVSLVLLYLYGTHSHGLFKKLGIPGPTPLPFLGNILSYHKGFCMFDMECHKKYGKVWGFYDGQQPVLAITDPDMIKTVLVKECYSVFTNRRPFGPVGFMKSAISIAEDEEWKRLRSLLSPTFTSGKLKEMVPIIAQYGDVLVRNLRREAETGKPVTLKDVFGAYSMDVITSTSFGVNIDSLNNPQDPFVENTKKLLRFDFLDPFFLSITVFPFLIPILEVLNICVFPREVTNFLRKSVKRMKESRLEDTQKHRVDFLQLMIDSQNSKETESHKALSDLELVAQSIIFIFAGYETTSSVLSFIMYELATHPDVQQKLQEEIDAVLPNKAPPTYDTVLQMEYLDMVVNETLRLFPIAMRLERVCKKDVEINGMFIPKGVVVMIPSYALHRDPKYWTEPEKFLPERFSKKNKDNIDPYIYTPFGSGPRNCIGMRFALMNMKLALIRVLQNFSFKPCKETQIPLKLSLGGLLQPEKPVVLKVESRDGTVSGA
Cytochrome P450 2C19 (Homo sapiens), sequence (P33261 whole entry, looked up): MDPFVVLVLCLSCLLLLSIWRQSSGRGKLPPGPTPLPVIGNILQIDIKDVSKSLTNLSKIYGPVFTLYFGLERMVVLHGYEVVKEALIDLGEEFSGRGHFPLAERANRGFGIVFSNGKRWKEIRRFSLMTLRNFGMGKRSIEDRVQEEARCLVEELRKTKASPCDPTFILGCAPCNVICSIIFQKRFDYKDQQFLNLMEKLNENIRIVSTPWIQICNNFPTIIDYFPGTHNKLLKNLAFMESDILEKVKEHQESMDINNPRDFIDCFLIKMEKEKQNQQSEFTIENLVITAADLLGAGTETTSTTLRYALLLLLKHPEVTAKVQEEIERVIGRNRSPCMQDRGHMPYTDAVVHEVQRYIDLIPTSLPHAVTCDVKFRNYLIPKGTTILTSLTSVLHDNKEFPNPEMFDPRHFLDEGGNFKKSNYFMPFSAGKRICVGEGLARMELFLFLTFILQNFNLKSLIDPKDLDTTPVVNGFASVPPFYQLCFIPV

As to `CCNc1nc(Cl)nc(NC(C)C)n1`, the half-maximal activity concentration (AC50) in assay [1] was 2.34 µM (active); in the assay with CYP2C8 (gene 1558), 31.5 µM (active); with CYP2E1 (gene 1571), 16.6 µM (active); with CYP4A11 (gene 1579), 50 µM (active); in assay [2], 15.7 µM (active); in assay [8], 50 µM (active). For the same molecule, the result (with CYP2C9 (gene 1559); in assay [3]; in assay [4]; in assay [5]; in assay [6]; with CYP3A5 (gene 1577)) was inactive. The molecule was classed as inactive in assay [7], in [9], in [10], in assay [11], in assay [12] and in assay [13].
Consider `CNC(=S)S`, for which the AC50 in assay [1] was 29.7 µM (active). The outcome (with CYP2C8 (gene 1558); with CYP2C9 (gene 1559); in the assay with CYP2E1 (gene 1571); in the assay with CYP4A11 (gene 1579); in assay [2]; in assay [3]) was inactive. In addition, the molecule was called inactive (in assay [4]; in assay [5]; in assay [6]; with CYP3A5 (gene 1577); in [7]; in assay [8]). Also, the call in assay [9], in assay [10], in [11], in [12] and in [13] was inactive.
On to `Fc1ccc(Oc2ccnc3cc(Cl)cc(Cl)c23)cc1`, for which the AC50 in [1] was 11.9 µM (active); with CYP2C8 (gene 1558), 86.6 µM (active); in the assay with CYP2C9 (gene 1559), 86.8 µM (active); with CYP2E1 (gene 1571), 77.7 µM (active); with CYP4A11 (gene 1579), 70.1 µM (active); in assay [3], 65.1 µM (active). Moreover, the AC50 in [4] was 32.8 µM (active); in assay [6], 79.4 µM (active); in assay [7] it was 87 µM (active); in assay [8], 82.6 µM (active); in assay [9], 90.5 µM (active). In addition, the molecule was called inactive (in assay [14]; in [2]; in assay [5]; in the assay with CYP3A5 (gene 1577); in assay [11]; in assay [12]). Moreover, the result in assay [13] was inactive.
As for `Cc1ccc(-c2c(Cl)nc(C#N)n2S(=O)(=O)N(C)C)cc1`, the AC50 in assay [1] is 5 µM (active); in the assay with CYP2C8 (gene 1558), 9.33 µM (active); with CYP2C9 (gene 1559) it was 7.78 µM (active); with CYP2E1 (gene 1571), 5.17 µM (active); with CYP4A11 (gene 1579), 10.4 µM (active); in assay [2], 24.8 µM (active). The AC50 was 21.7 µM (active) in assay [3]; 83.5 µM (active) in [6]; 4.76 µM (active) in assay [7]; 73.9 µM (active) in assay [8]; 10 µM (active) in assay [9]; 7.01 µM (active) in [11]. Further, in assay [12], the AC50 is 11.7 µM (active). Moreover, the result (in assay [4]; in assay [5]; with CYP3A5 (gene 1577); in assay [13]) was inactive.
